High-throughput results from PubChem BioAssay.
In the library only some 8% were active in any assay of this set; here they are far more common.
HCMV inh – qHTS Assay for inhibitors of the human cytomegalovirus (HCMV) | AID 1259415, 2018 | HFF cells, HCMV-luciferase reporter, 72 h; active compounds read low | 410,000 tested, 4.5% active | activity change, negative = inhibition, % at 57.5 µM; in the data active = activity change below about -60%; inconclusive = no clear call, values can overlap the other calls; inactive = above about -39%
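HFF cells seeded 16 h at 37C, treated with compounds, infected with luciferase-reporter HCMV at MOI 1 PFU/cell; luciferase read at 72 h post infection, normalized to buffer-only and Salinomycin controls.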
FMDV inh – High Throughput Screening for Foot and Mouth Disease Virus Antivirals | FMDV antiviral cell-based qHTS | Potency, µM (series often up to 57.9 µM), usual class: inhibitors | 410,000 tested, 1.2% active | AID 1159524, 2015; calls by dose curve; tested in HEK293T cells; note: read-out not given here; nearly all actives have a fitted effect of over 45% in size
MARV entry inh – qHTS for inhibitors of binding or entry into cells for Marburg Virus | Marburg virus pseudotyped entry inhibition, cell reporter | Potency, µM (doses to about 37.8 µM), most hits filed as inhibitors | 300,000 tested, 1.8% active | AID 540276, 2011; calls by dose curve; tested in HEK293 cells
Lassa entry inh – qHTS for Inhibitors of binding or entry into cells for Lassa Virus; Lassa virus pseudotype entry inhibition, cell reporter; AID 540256, 2011; 300,000 tested, 1.2% active; Potency, µM (top dose mostly 37.9 µM), hits mostly inhibitors; calls by dose curve; tested in HEK293 cells; note: nearly all actives have a fitted effect of over 50% in size
SARS PLP yeast – qHTS of Yeast-based Assay for SARS-CoV PLP; Potency, µM (series often up to 32.9 µM), usual class: activators; S. cerevisiae expressing SARS-CoV PLpro, growth rescue; 330,000 tested, 0.19% active; AID 485353, 2010; calls by dose curve; note: nearly all actives have a fitted effect of over 55% in size
HCV inh – qHTS Assay for Inhibitors of Hepatitis C Virus (HCV) | Huh7.5.1 HCVcc-Cre infection, luciferase reporter, 44 h | Potency, µM (top dose mostly 41.8 µM), most hits filed as inhibitors | 340,000 tested, 3.4% active | AID 651820, 2012; active = well fitted inhibition curve with a large enough effect; inconclusive = small, poorly fitted or top-dose-only effect, or another doubt; inactive = no such curve, though single readings can be large or run the other way
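Infectious HCV cell culture screen: compound-treated cells (1,000/well, pre-plated 4 h) are infected with HCVcc-Cre at roughly 0.5 moi and grown 44 h. Infection is quantified by luciferase signal after 15 min substrate incubation at room temperature.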
Numbers stand for hits; - = inactive; ? = inconclusive; . = no result given; ! = a repeat was not active; [ ] = dose if it differs, or a comment.

SMILES | HCMV inh | FMDV inh | MARV entry inh | Lassa entry inh | SARS PLP yeast | HCV inh
CC1OC(CC(=O)O)CC2=C1C(=O)c1c(O)cccc1C2=O (stereo unspecified) | - | 3.55µM | 0.501µM | 0.562µM | . | 0.562µM
CCC(=NCc1cc(OC)cc(OC)c1)c1c(O)n(C2CCCCC2)c(=O)[nH]c1=O | - | ? | . | . | - | ?
Cc1ccc(CN(Cc2cc3cccc(C)c3[nH]c2=O)C(=S)NCCCN(C)C)cc1 | ? | - | 4.5µM | - | - | 35µM
CC1CCN(c2nc3nonc3nc2Nc2ccc(F)cc2)CC1 | ? | 28.2µM | ? | ? | - | 11.2µM
Clc1ccc(-c2cccc3nccn23)c(Cl)c1 | - | - | . | . | . | .
Cc1cc(C)c2c(N)c3ccccc3nc2n1 | -108 | - | ? | - | - | ?
COc1ccc(CNCCC(c2ccc(OC)cc2)c2ccccc2OC)cc1 (stereo unspecified) | ? | - | ? | - | - | ?
CCn1c(-c2ccccc2F)nc2cc(NC(C)=O)cc(C(=O)N3CCC[C@H]3C(=O)OC)c21 | . | - | . | . | . | .
CC(C)c1ccc(N)c(S(=O)(=O)O)c1 | - | - | . | . | - | -
O/C(=C\c1ccc2ccccc2n1)c1ccc(O)cc1O | - | - | 7.08µM | ? | - | -
COc1ccc(-n2c(-c3ccc(Cl)cc3)c[n+]3c2CCCCC3)cc1 | -80 | - | - | . | - | -
O=C(Nc1ccc(C(F)(F)F)cc1)c1cnc(N2CCN(c3ccccn3)CC2)c2ccccc12 | - | 7.1µM | - | - | - | -
O=[N+]([O-])c1ccc(C2OCCO2)cc1CS(=O)(=O)c1ccccc1 | - | - | - | - | - | -
O=C(c1cc2ccc([N+](=O)[O-])cc2oc1=O)N1CCOCC1 | - | - | - | - | - | -
CCC[C@@H]1[C@@H]2C(=O)N(c3ccccc3OC)C(=O)[C@H]2ON1c1ccccc1 | . | . | - | . | . | .
Cc1ccc(NS(=O)(=O)c2cccc(C(=O)NCCCN3CCCC3=O)c2)cc1 | -101 | - | ? | - | - | -[8.37 µM]
Cc1nc(-c2ccc(Cl)cc2)sc1CCNC(=O)c1cccs1 | - | - | . | - | . | .
Cc1nc(CN2CCN(C(=O)NC3(c4ccccc4)CC3)CC2)cs1 | -77.0 | - | - | - | - | -
O=C(N/N=C/c1ccc[nH]1)c1cccc([N+](=O)[O-])c1 | - | - | - | ? | - | 3.55µM
COC(=O)C1=C(c2cccc(OCc3ccccc3)c2)C[C@@H]2CC[C@H]1N2C(=O)NCc1ccc(C(C)(C)C)cc1 | - | - | . | . | - | 25.1µM
C[C@H](c1ccccc1)N1C[C@@H](COCc2ccccc2)Oc2cc(N3CCC[C@@H]3CO)ccc2S1(=O)=O | - | - | . | . | . | .
CCc1nc2ccccc2n1CC(=O)OCC(=O)N(CC(C)C)c1c(N)n(Cc2ccccc2)c(=O)[nH]c1=O | - | - | - | - | - | -
COc1ccc(OC)c(NC(=O)c2cc(-c3c(C)cc(C)cc3O)n[nH]2)c1 | - | - | . | . | - | 10µM
CNC(=O)c1csc(-c2cccs2)n1 | - | - | - | - | - | -
CC1(C(=O)Nc2cnc3ccccc3c2)CCN1Cc1ccccc1Cl (stereo unspecified) | -76 | - | . | . | . | .
SMILES | HCMV inh | FMDV inh | MARV entry inh | Lassa entry inh | SARS PLP yeast | HCV inh
NC(=O)N/N=C/c1ccc(-c2ccc([N+](=O)[O-])cc2)o1 | - | - | - | . | - | -
C=CCn1c(O)c(C(CC)=Nc2ccc(N(CC)CC)cc2)c(=O)[nH]c1=O | - | - | - | 3.26µM | - | ?
Cc1c(Cl)cccc1NC(=O)CN(C1CCCCC1)S(C)(=O)=O | - | - | . | . | - | -
CCN(CC)S(=O)(=O)c1cccc(-c2nnc(SCCCC(=O)c3ccc(F)cc3)o2)c1 | - | ? | 21µM! | ? | - | ?
CCCCC(=O)NC(c1cccs1)c1cc(Cl)c2cccnc2c1O (stereo unspecified) | -100 | - | . | . | - | 2.2µM
Cc1ccc(C)c(NC2=NS(=O)(=O)c3ccccc32)c1 | ? | . | - | - | - | -
O=C(Nc1ccccc1)Nc1nnc(-c2ccccc2)o1 | - | - | - | - | - | -
COc1ccc(CN2CCOc3ccc(C(O)c4cccnc4)cc3C2)c(F)c1 (stereo unspecified) | . | - | . | . | . | .
Cc1cc(OCC(=O)Nc2ccc(N3CCCC3)cc2)cc(C)c1Cl | - | - | - | - | - | ?
